Each molecule was assayed on LEGO organoid PTCC (PTEN-/-; TP53-/-; CDKN2A-/-; CDKN2B-/-) (assay: bioluminescence (viable cell) signal fold change after vs before treatment, normalised to DMSO (ratio); higher = more tumour cell growth / less inhibition). Conditions: 10 µM; treatment time 6 days.
Procedure: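 Luc2-labelled iPSC-derived glioblastoma-like organoids (LEGOs, genotypes PT = PTEN-/-;TP53-/-, PTCC = plus CDKN2A/B-/-, PTN = plus NF1-/-) were treated with 10 uM drug for 6 days (applied every other day) at 37 C. Bioluminescence imaging was done before treatment and 2 days after the last dose. BLI signals were normalised to the DMSO control on the same day and then to the pre-treatment signal (N=3).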

Point of comparison: CCC(CC)O[C@@H]1C=C(C(=O)O)C[C@H](N)[C@H]1NC(C)=O [Oseltamivir acid], bioluminescence 0.404. Against it:
- COc1ccc2c(c1)c(CC(=O)O)c(C)n2C(=O)c1ccc(Cl)cc1 [Indometacin] — higher, 1.24
- Nc1nc(NC2CC2)c2ncn([C@H]3C=C[C@@H](CO)C3)c2n1 [Abacavir] — higher, 1.46
- CCc1nn(CCCN2CCN(c3cccc(Cl)c3)CC2)c(=O)n1CCOc1ccccc1.Cl [Nefazodone hydrochloride] — higher, 1.12
- Cl.O=C1CC2(CCCC2)CC(=O)N1CCCCN1CCN(c2ncccn2)CC1 [Buspirone hydrochloride] — higher, 1.47
- Nc1cccc2c1CN(C1CCC(=O)NC1=O)C2=O (stereo not drawn) [Lenalidomide] — higher, 4.82
- C[C@@H](Oc1cc(-c2cnn(C3CCNCC3)c2)cnc1N)c1c(Cl)ccc(F)c1Cl [Crizotinib] — higher, 0.43
- Nc1nc(=O)c2c(CCc3ccc(C(=O)N[C@@H](CCC(=O)[O-])C(=O)[O-])cc3)c[nH]c2[nH]1.Nc1nc(=O)c2c(CCc3ccc(C(=O)N[C@@H](CCC(=O)[O-])C(=O)[O-])cc3)c[nH]c2[nH]1.O.O.O.O.O.[Na+].[Na+].[Na+].[Na+] [Pemetrexed Disodium Hydrate] — higher, 0.95
- C[C@H]1COc2c(N3CCN(C)CC3)c(F)cc3c(=O)c(C(=O)O)cn1c23 [Levofloxacin] — higher, 0.587
- CC(=O)OCC(=O)[C@@]1(O)CC[C@H]2[C@@H]3CCC4=CC(=O)C=C[C@]4(C)[C@H]3[C@@H](O)C[C@@]21C [Prednisolone-21-acetate] — higher, 1.01
- CC(=O)OCC(=O)[C@@]1(O)[C@H](C)C[C@H]2[C@@H]3CCC4=CC(=O)C=C[C@]4(C)[C@@]3(F)[C@@H](O)C[C@@]21C [Dexamethason acetate] — higher, 0.467
- CC1(C)S[C@@H]2[C@H](NC(=O)[C@H](N)c3ccc(O)cc3)C(=O)N2[C@H]1C(=O)O.O.O.O [Amoxicillin trihydrate] — higher, 2.36
- NC(=O)c1cn(Cc2c(F)cccc2F)nn1 [Rufinamide] — higher, 2.69
- NCCS(=O)(=O)O [Taurine] — higher, 0.71
- CNCCC(Oc1ccc(C(F)(F)F)cc1)c1ccccc1.Cl (stereo not drawn) [Fluoxetine hydrochloride] — higher, 1.74
- CC(=O)N[C@@H](CS)C(=O)O [Acetylcysteine] — higher, 1.21
- O=NN(CCCl)C(=O)NC1CCCCC1 [Lomustine] — higher, 1.17
- CO[C@H]1C[C@@H]2CC[C@@H](C)[C@@](O)(O2)C(=O)C(=O)N2CCCC[C@H]2C(=O)O[C@H]([C@H](C)C[C@@H]2CC[C@@H](OC(=O)C(C)(CO)CO)[C@H](OC)C2)CC(=O)[C@H](C)/C=C(\C)[C@@H](O)[C@@H](OC)C(=O)[C@H](C)C[C@H](C)/C=C/C=C/C=C/1C [Temsirolimus] — higher, 0.978
- Cl.NCC(=O)CCC(=O)O [5-Aminolevulinic acid hydrochloride] — higher, 2.27
- CCCOc1ccc(S(=O)(=O)NCCC2CCCN2C)cc1-c1nc2c(CCC)nn(C)c2c(=O)[nH]1 (stereo not drawn) [Udenafil] — higher, 1.32
- CCCc1nc(C)c2c(=O)[nH]c(-c3cc(S(=O)(=O)N4CCN(CC)CC4)ccc3OCC)nn12 [Vardenafil] — higher, 1.16
- Cc1ccnc2c1NC(=O)c1cccnc1N2C1CC1 [Nevirapine] — higher, 0.901
- CC(=O)O.Cc1c(-c2ccc(O)cc2)n(Cc2ccc(OCCN3CCCCCC3)cc2)c2ccc(O)cc12 [Bazedoxifene acetate] — higher, 1.37
- C[C@H]1[C@H](NC(=O)/C(=N\OC(C)(C)C(=O)O)c2csc(N)n2)C(=O)N1S(=O)(=O)O [Aztreonam] — higher, 0.795
- CCc1c2c(nc3ccc(OC(=O)N4CCC(N5CCCCC5)CC4)cc13)-c1cc3c(c(=O)n1C2)COC(=O)[C@]3(O)CC [Irinotecan] — higher, 2.25
- O=C(CCCCCCC(=O)Nc1ccccc1)NO [Vorinostat] — higher, 0.409
- CC/C(=C(/CC)c1ccc(O)cc1)c1ccc(O)cc1 [Diethylstilbestrol] — higher, 0.673
- CC[C@@H]1/C=C(\C)C[C@H](C)C[C@H](OC)[C@H]2O[C@@](O)(C(=O)C(=O)N3CCCC[C@H]3C(=O)O[C@H](/C(C)=C/[C@@H]3CC[C@H](Cl)[C@H](OC)C3)[C@H](C)[C@@H](O)CC1=O)[C@H](C)C[C@@H]2OC [Pimecrolimus] — higher, 0.535
- CC1=NN(c2ccccc2)C(=O)C1 [Edaravone] — higher, 0.508
- CCOC(=O)OC(C)OC(=O)[C@@H]1N2C(=O)[C@@H](NC(=O)[C@H](N)c3ccccc3)[C@H]2SC1(C)C.Cl (stereo partly drawn) [Bacampicillin hydrochloride] — higher, 1.35
- CCN(CC)CCNC(=O)c1cc(Cl)c(N)cc1OC [5-Chloro-2-methoxyprocainamide] — lower, 0.329
- NC(=O)N[C@@H](CCC(=O)O)C(=O)O [Carglumic Acid] — higher, 0.631
- CN(C)CCCN1c2ccccc2CCc2ccc(Cl)cc21.Cl [Clomipramine hydrochloride] — higher, 0.71
- CCc1cc2c(cc1N1CCC(N3CCOCC3)CC1)C(C)(C)c1[nH]c3cc(C#N)ccc3c1C2=O [Alectinib] — higher, 2.57
- Cc1cn(-c2cc(NC(=O)c3ccc(C)c(Nc4nccc(-c5cccnc5)n4)c3)cc(C(F)(F)F)c2)cn1 [Nilotinib] — higher, 1.4
- CCCN(CCC)S(=O)(=O)c1ccc(C(=O)O)cc1 [Probenecid] — higher, 1.41
- CS(=O)(=O)CCNCc1ccc(-c2ccc3ncnc(Nc4ccc(OCc5cccc(F)c5)c(Cl)c4)c3c2)o1.Cc1ccc(S(=O)(=O)O)cc1.Cc1ccc(S(=O)(=O)O)cc1 [Lapatinib Ditosylate] — higher, 1.03
- Cl.O=C1c2cccc3c2[C@H](CCC3)CN1[C@@H]1CN2CCC1CC2 [Palonosetron hydrochloride] — higher, 0.952
